TDP1 cell CPT: qHTS for Inhibitors of human tyrosyl-DNA phosphodiesterase 1 (TDP1): qHTS in cells in presence of CPT. chicken DT40 Tdp1-/-;hTDP1 cells + 20 nM CPT, ATP luminescence, 48 h. Potency, µM (doses to about 46.2 µM), without a hit: at the top dose activity change, negative = growth inhibition, hits mostly inhibitors. actives 12% (n = 420,000). AID 686979, 2013; note: potency is the fitted concentration of half-maximal effect; nearly all actives have a fitted effect of over 55% in size
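Chicken DT40 Tdp1-/- cells stably complemented with human TDP1 were seeded at 400 cells/well in medium containing 20 nM camptothecin, exposed to pin-transferred compounds, and grown at 37 °C for at least 48 hr. Viability was read as ATP luminescence.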
LDHA block: qHTS assay for inhibitors of human lactate dehydrogenase; purified LDHA, NADH/diaphorase-resazurin fluorescence; hits give low values; activity change, % (values are at about 110 or 230 µM); actives 0.15% (n = 480,000); L-lactate dehydrogenase A chain (Homo sapiens), P00338; in the data active = activity change below about -30%; inconclusive = mostly about -25% to -30%;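 note: plate controls were DMSO wells for no effect and wells without enzyme for full effect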
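Remaining NADH was detected by diaphorase (0.133 mg/mL) converting 37 µM resazurin to fluorescent resorufin, read at 0 and 20 minutes. The preceding 5-minute room-temperature reaction used 2 nM LDHA, 0.2 mM sodium pyruvate and 0.06 mM NADH at pH 7.4.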
IL1B secr inh: qHTS for Inhibitors of Inflammasome Signaling: IL-1-beta AlphaLISA Primary Screen. THP-1 LPS/ATP IL-1B secretion, AlphaLISA, 16 h; hits give low values. activity change, % at 57.5 µM. actives 4.7% (n = 360,000). AID 743279, 2014; in the data active = activity change below about -50%; inconclusive = mostly about -30% to -49%
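Secreted IL-1B measured by AlphaLISA bead assay after 16 h compound exposure of THP-1 cells; compounds (final up to 57.5 uM) added 1 h before LPS (250 ng/mL) and ATP (1.25 mM) stimulation; lower signal means less secretion.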
DT40 TDP1 no CPT: qHTS for Inhibitors of human tyrosyl-DNA phosphodiesterase 1 (TDP1): qHTS in cells in absence of CPT | DT40 Tdp1-/- hTDP1 cells, no CPT, ATP luminescence, 48 h | Potency, µM (titrated, usually from 46.2 µM), for the others: at the highest dose activity change, negative = growth inhibition, most hits filed as inhibitors | actives 15% (n = 420,000) | AID 686978, 2013; note: potency is the fitted concentration of half-maximal effect; nearly all actives have a fitted effect of over 55% in size
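No-CPT arm: Tdp1-/-;hTDP1 DT40 cells (400/well) plus compounds, incubated ≥48 hr at 37 °C. Readout CellTiter-Glo luminescence.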
RORgamma inh: qHTS for inhibitors of ROR gamma transcriptional activity. Nuclear receptor ROR-gamma (Mus musculus), P51450. actives 5.4% (n = 310,000). AID 2551, 2010. Potency, µM (series often up to 53.6 µM), for inactives: at the highest dose activity change, negative = inhibition, hits mostly inhibitors. Drosophila S2 Gal4-RORgamma UAS-luciferase reporter, 20 h; note: potency is the fitted concentration of half-maximal effect; nearly all actives have a fitted effect of over 60% in size
Target sequence (P51450 whole entry, looked up, the tested form may be a part): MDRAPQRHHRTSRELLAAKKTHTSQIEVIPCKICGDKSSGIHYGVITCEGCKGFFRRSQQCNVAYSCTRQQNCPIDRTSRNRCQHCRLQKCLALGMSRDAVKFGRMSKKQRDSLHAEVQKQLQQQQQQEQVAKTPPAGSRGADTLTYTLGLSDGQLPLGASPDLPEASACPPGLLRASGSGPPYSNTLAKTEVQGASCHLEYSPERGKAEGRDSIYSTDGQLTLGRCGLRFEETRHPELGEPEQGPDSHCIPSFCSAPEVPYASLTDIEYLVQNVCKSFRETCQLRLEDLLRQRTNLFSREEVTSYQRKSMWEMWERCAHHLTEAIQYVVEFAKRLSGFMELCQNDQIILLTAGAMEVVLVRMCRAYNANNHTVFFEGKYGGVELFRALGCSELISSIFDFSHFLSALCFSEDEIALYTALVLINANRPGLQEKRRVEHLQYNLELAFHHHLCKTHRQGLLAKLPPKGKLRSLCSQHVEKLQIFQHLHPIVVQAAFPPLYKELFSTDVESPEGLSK
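Stable Schneider cell line, Gal4 DNA-binding domain fused to ROR gamma, UAS-luciferase. Cmpd 1 hr RT → CuSO4 700 uM final → 20 hr RT → luciferase reagent 10 min → luminescence.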
Gal4-VP16 FLuc: VP16 counterscreen qHTS for inhibitors of ROR gamma transcriptional activity | Potency, µM (series often up to 53.6 µM), for inactives: top-dose activity, negative = inhibition, most hits filed as inhibitors | actives 3.5% (n = 310,000) | Drosophila S2 Gal4-VP16 UAS-luciferase, luminescence, 20 h;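 note: Gal4-VP16 expression switched on by copper sulfate through the metallothionein promoter; potency is the fitted concentration of half-maximal effect; nearly all actives have a fitted effect of over 50% in size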
Starred values were filed as active, the others as inactive; ? = inconclusive; nt = not tested or not shown. Hits are enriched below; roughly 18% of the tested compounds scored in any of these assays. Unless noted, calls come from the whole dose curve; as a rule, active = well fitted curve in the direction sought with a large enough effect; inconclusive = small, poorly fitted or top-dose-only effect, or another doubt; inactive = no such curve, though single readings can be large; an effect the other way counts as inactive or inconclusive. Unless noted, % is set by controls: 0 for no effect and ±100 for the full control effect.

SMILES	TDP1 cell CPT	LDHA block	IL1B secr inh	DT40 TDP1 no CPT	RORgamma inh	Gal4-VP16 FLuc
CC(C)Cn1c(N)c(C(=O)COC(=O)c2cc(F)cc(F)c2)c(=O)n(C)c1=O	-24.5%	-1.9	23.3	?	?	-7.4%
COC(=O)c1cc(NS(=O)(=O)c2ccc(N3CCOCC3)c(NC(C)=O)c2)cc(C(=O)OC)c1	33.5%	-1.2	38.8	20.0%	16.0%	-7.2%
Clc1ccc(-n2nnnc2SCc2c(-c3ccccc3)nc3sccn23)cc1	?	-3.0	-21.0	13µM*	?	6.31µM*
CN(C)C=Nc1ncc2c3ccccc3n(CCN(C)C)c2c1C#N	20.6µM*	5.1	-76.6*	23.1µM*	-25.0%	?
CCNc1ccc(C)cc1C	nt	-0.9	nt	nt	nt	nt
Nc1ccc(-c2cc(-c3ccc(N)cc3)nc(-c3ccccc3)n2)cc1	-9.0%	-1.4	-5.6	-12.0%	26.7%	6.0%
FC(F)(F)c1cccc(Oc2ncnc3scc(-c4ccccc4)c23)c1	nt	5.5	nt	nt	nt	nt
CCOC(=O)c1cnc(SC2CCc3ccccc3C2=O)nc1N (stereo unspecified)	?	21.4	21.0	-20.2%	14.2%	4.1%
C/C=C(\C)C(=O)OC1[C@H](OC(C)=O)C2(CO)C(CC1(C)C)C1=CCC3C4(C)CCC(O[C@@H]5O[C@H](C(=O)O)[C@@H](O[C@@H]6O[C@H](CO)[C@@H](O)[C@H](O)[C@H]6O)[C@H](O)[C@H]5O[C@H]5O[C@H](CO)[C@@H](O)[C@H](O)[C@H]5O)[C@](C)(CO)C4CCC3(C)[C@]1(C)C[C@H]2O (stereo partly specified)	11.6µM*	-15.8	-105.4*	14.6µM*	nt	nt
O=C(C[n+]1cccc2cccc(O)c21)c1ccccc1	?	nt	nt	-12.1%	nt	nt
O=C(CSc1nnc(COc2ccccc2Cl)n1C1CC1)c1c[nH]c(C(=O)N2CCCC2)c1	nt	1.3	nt	nt	nt	nt
Cc1ccn2c(Nc3ccc4c(c3)OCO4)c(-c3ccco3)nc2c1	23.1µM*	6.4	nt	?	nt	nt
CCNc1c(NS(=O)(=O)c2ccc(OC)c(OC)c2)c(=O)oc2ccccc12	nt	-0.8	nt	nt	nt	nt
OCc1nc2ccccc2n1CCOc1ccccc1	6.1%	-3.7	-23.9	?	nt	nt
Cc1nn(-c2ccccc2)c(C)c1C(=O)OCC(=O)c1c(N)n(CC(C)C)c(=O)n(C)c1=O	20.6µM*	5.3	?	18.4µM*	-44.4%	?
Cc1ccccc1OCC(=O)N/N=C/c1ccc(N2CCOCC2)o1	?	3.1	?	?	14.1µM*	6.31µM*
COc1ccc(CNC(C)(C)C)cc1Cl	5.2%	-11.6	-8.4	-6.1%	8.9%	-6.9%
CC(Nc1ccccc1[N+](=O)[O-])c1cccc(S(N)(=O)=O)c1 (stereo unspecified)	nt	10.3	nt	nt	nt	nt
Cc1cccc(C2=NOC(=O)/C2=C\c2ccccc2F)c1	-23.7%	-8.2	25.6	2.59µM*	nt	nt
COc1ccc(C)cc1NC(=O)C(OC(=O)c1ccc([N+](=O)[O-])o1)c1ccccc1 (stereo unspecified)	16.4µM*	2.6	-6.1	?	-22.0%	-22.5%
CC(C)CCn1nc(C(=O)OC(C)C(=O)N2CCCc3ccccc32)c2ccccc2c1=O (stereo unspecified)	nt	-4.0	nt	nt	nt	nt
Cc1ccc(SCc2c(C#N)c3ccccc3n2C)cc1	20.6µM*	2.1	-2.7	20.6µM*	11.6%	?
O=C(Nc1ccc2ccccc2c1)C(c1ccccc1F)n1c(=O)c(-c2cc3ccccc3[nH]2)nc2ccccc21 (stereo unspecified)	?	-2.8	74.7	?	nt	nt
Cc1cc(C)n(CCC(=O)N/N=C/c2ccc(Cl)c([N+](=O)[O-])c2)n1	8.2%	-1.4	-90.5*	-16.3%	3.4%	6.6%
CN(C(=O)c1cccc(NC(=O)Cc2ccc([N+](=O)[O-])cc2)c1)C1CCCC1	23.1µM*	-1.9	-23.7	25.9µM*	nt	nt
SMILES	TDP1 cell CPT	LDHA block	IL1B secr inh	DT40 TDP1 no CPT	RORgamma inh	Gal4-VP16 FLuc
O=C(NCC12CC3CC(CC(C3)C1)C2)c1ccc(Cl)c([N+](=O)[O-])c1	nt	3.9	nt	nt	nt	nt
O=C(Nc1cc(C(F)(F)F)ccc1N1CCCC1)c1ccc2c(c1)OCO2	-19.0%	1.9	-6.1	?	38.7%	-10.8%
CCc1cc(=O)oc2cc(OCC(=O)NCCCn3ccnc3)ccc12	-8.3%	-7.4	-0.2	0.5%	-17.9%	-8.5%
Cc1c(Cl)c(C(F)(F)F)nn1CC(=O)Nc1c(Cl)cccc1Cl	nt	-7.2	nt	nt	nt	nt
Cc1ccccc1CS(=O)(=O)c1ncc(Cl)c(C(=O)Nc2nnc(C(C)C)s2)n1	8.2µM*	2.3	nt	10.3µM*	nt	nt
O=C(NC1CCCC1)C1(c2ccc(F)cc2)CCCC1	nt	3.1	nt	nt	nt	nt

Screening results as filed in PubChem BioAssay.
